KCNQ2 block = inhibitors of rat KCNQ2 potassium channel; O88943; CHO-K1 KCNQ2, FluxOR thallium flux, 20 min; stronger effect = lower value; 310,000 compounds, 1.1% hits; B-score at 10 µM; AID 2156;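 active = fluorescence ratio B-score at most minus 3 library SDs, with starting brightness B-score within 2 library SDs, cut at about -5.5 in these data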
Target sequence (O88943 whole entry, looked up): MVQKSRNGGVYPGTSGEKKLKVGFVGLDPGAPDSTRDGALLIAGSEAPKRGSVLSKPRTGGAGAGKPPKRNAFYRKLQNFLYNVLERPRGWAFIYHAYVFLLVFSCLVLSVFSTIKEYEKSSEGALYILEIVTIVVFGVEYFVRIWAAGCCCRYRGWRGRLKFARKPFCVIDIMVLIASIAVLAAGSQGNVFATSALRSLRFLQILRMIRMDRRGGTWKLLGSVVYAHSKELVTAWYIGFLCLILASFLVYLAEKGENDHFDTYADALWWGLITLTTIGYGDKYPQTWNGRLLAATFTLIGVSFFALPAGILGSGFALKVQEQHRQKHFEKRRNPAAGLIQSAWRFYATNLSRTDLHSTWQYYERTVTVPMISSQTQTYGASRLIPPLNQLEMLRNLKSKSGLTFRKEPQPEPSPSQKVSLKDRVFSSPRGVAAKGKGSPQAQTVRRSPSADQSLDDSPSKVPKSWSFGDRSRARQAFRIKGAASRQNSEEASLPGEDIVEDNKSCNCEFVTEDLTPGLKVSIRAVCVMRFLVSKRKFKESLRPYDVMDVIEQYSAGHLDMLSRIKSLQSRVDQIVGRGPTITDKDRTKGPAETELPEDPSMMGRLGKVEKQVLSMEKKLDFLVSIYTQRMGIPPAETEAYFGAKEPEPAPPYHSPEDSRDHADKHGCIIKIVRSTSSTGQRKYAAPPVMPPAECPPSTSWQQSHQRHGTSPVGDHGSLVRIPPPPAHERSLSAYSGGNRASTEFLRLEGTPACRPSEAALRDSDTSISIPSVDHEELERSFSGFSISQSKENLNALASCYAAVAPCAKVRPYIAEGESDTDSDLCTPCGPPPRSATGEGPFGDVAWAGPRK
KCNQ2 pot = enhances the rat KCNQ2 potassium channel; CHO-K1 KCNQ2, FluxOR thallium flux fluorescence; stronger effect = higher value; B-score at 10 µM; 310,000 compounds, 0.54% hits; O88943;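 active = fluorescence ratio B-score at least 3 SD of library B-scores, with initial fluorescence B-score within 3 of them, cut at about 5.3 in these data; same plate scores as AID 2156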;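 note: B-score of peak minus minimum over baseline fluorescence ratio after K+ and Tl+ stimulus; positive B-score means potentiation of KCNQ2 with more thallium influx and brighter signal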
Kir21 confirm = confirmation of mouse Kir2.1 potassium channel inhibitors | shares compounds with KCNQ2 pot | Kir2.1-expressing cells, FluxOR thallium flux fluorescence; stronger effect = lower value | Tl flux remaining, % of negative control (stronger effect = lower value), % at 10 µM | 2,300 compounds, 41% hits | AID 2032;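 active = Primary-screen hit whose thallium flux fell at least 3 control SD below untreated wells in both duplicates, with normal baseline fluorescence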;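 note: 0% = blank wells without stimulus and 100% = stimulated no-compound controls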
HEK293 ctr = parental HEK293 activity in Kir2.1 inhibitor counter-screen | FluxOR signal as % of negative control (100 = no effect), % at 10 µM | 2,300 compounds, 19% hits | parental HEK293 cells, FluxOR thallium flux fluorescence; 0% = unstimulated blank wells | AID 2105 | shares compounds with KCNQ2 pot;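 active = dye signal at least 3 control SD above or below untreated wells in both duplicates, raw fluorescence within 3, either direction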;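 note: percent is based on the flux ratio of peak minus minimum fluorescence over baseline F0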
CHO-K1 Tl ctr = counter-screen for KCNQ2 potentiators: effect in parental CHO-K1 cells; activity increase over 3SD of controls, % at 10 µM; FluxOR thallium flux fluorescence; zero = vehicle mean+3SD, 100% = vehicle-minus-blank window; shares compounds with KCNQ2 pot; 1,200 compounds, 43% hits;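 active = signal rise of at least 3 SD above the untreated control mean, in both duplicate wells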;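 note: counter screen of KCNQ2 potentiator hits so any rise reflects channel-independent effects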
KCNQ1 sel pot = tests whether KCNQ2 potentiators also act on human KCNQ1; shares compounds with KCNQ2 pot; CHO KCNQ1 stable, FluxOR thallium flux fluorescence; beyond 3SD, as % of vehicle-control signal; 1,200 compounds, 28% hits; AID 2283; activation over 3SD threshold, % at 10 µM;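 active = fluorescence ratio rise of at least 3 SD of vehicle wells above their mean, in both replicate wells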;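 note: 0% = vehicle mean plus 3 SD and 100% = vehicle minus unstimulated blank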
KCNQ2 pot conf = rat KCNQ2 channel potentiator confirmation. shares compounds with KCNQ2 pot. CHO-KCNQ2 cells, FluxOR thallium flux fluorescence. potentiation, less the hit threshold, % at 10 µM. 1,200 compounds, 68% hits;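 active = fluorescence ratio rising 3 SD or more over the vehicle control mean in both replicates, plus primary screen hit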;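 note: peak minus minimum thallium fluorescence divided by baseline after K/Tl stimulus; 0% = vehicle mean plus 3 SD and 100% = vehicle minus unstimulated blank difference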
Kir2-1 sel = mouse Kir2.1 off-target activity of KCNQ2 potentiators; HEK293 Kir2.1, FluxOR thallium flux fluorescence; 1,200 compounds, 2% hits; shares compounds with KCNQ2 pot; activity over 3SD threshold, % at 10 µM;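 active = fluorescence ratio rise of at least 3 SD above the vehicle-control mean, seen in both replicates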;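 note: 0% = vehicle mean plus 3 SD and 100% = vehicle minus no-stimulus blank window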
KCNQ2 W236L MoA = rat KCNQ2 W236L mutant potentiation by KCNQ2 potentiators; 940 compounds, 10% hits; shares compounds with KCNQ2 pot; CHO KCNQ2-W236L, automated patch clamp current; current increase over 3SD of negative controls (%), stronger effect = higher value, % at 25 µM;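 active = current increase at least 3 SD of the untreated controls above them in both duplicate recordings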
Numbers without * were called inactive; i = inactive; . = no result shown. Sampled rows, rich in hits. Any-hit rate of the full collection: about 1.6%.

SMILES	KCNQ2 block	KCNQ2 pot	Kir21 confirm	HEK293 ctr	CHO-K1 Tl ctr	KCNQ1 sel pot	KCNQ2 pot conf	Kir2-1 sel	others
CCN(c1ccccc1)S(=O)(=O)c1cc([N+](=O)[O-])ccc1N	i	5	56%*	i	.	.	.	.
O=C(NCC1CCCO1)c1cc2nc(-c3ccco3)cc(C(F)(F)Cl)n2n1 (stereo not given)	i	0.65	.	.	.	.	.	.
COc1ccc(COCC(O)CN(Cc2ccco2)Cc2ccccc2O)cc1 (stereo not given)	i	.	.	.	.	.	.	.
CC(NC(=O)c1ccccc1Br)c1ccc2c(c1)CCCC2 (stereo not given)	i	.	.	.	.	.	.	.
O=C(c1nc2ccc(Cl)cn2c1CN1CCC(O)CC1)N1CCc2ccccc2C1	i	0.37	.	.	.	.	.	.
CC(C)(C)OC(=O)N1CCC[C@H]1c1nnc(SCc2ccccc2Cl)o1	i	.	i	70%*	.	.	.	.
Nc1ccccc1-n1cccc1	i	1.1	.	.	.	.	.	.
Cc1ccc(C(=O)NCCc2nnc3ccc(NCc4ccc5c(c4)OCO5)nn23)cc1	i	.	.	.	.	.	.	.
OC1(c2ccc(Br)cc2)CCN(Cc2cccc(Br)c2)CC1	i	.	20%*	i	.	.	.	.
CC(=O)Oc1ccccc1C(=O)N(C1CCCCC1)C1CCCCC1	i	.	.	.	.	.	.	.
Cc1ccc(C)c(OCC(=O)N2CCc3ccccc3C2)c1	i	.	.	.	.	.	.	.
O=C(O)c1cc(NN=C2c3ccccc3-c3ccccc32)ccc1Cl	i	9.2*	i	i	51*	-14	51*	-44	KCNQ2 W236L MoA=22%*
COc1ccc(S(=O)(=O)Nc2ccc(N3CCOCC3)cc2)cc1	i	0.52	.	.	.	.	.	.
CCOC(=O)CC(NC(=O)c1cc2cccc(OC)c2oc1=O)c1ccc(OC)cc1 (stereo not given)	i	.	.	.	.	.	.	.
Cc1ccccc1OCC(=O)NNC(=O)CSc1nc(N)cc(N)n1	i	1.6	.	.	.	.	.	.
N#C/C(=C\c1ccc(-c2cccc([N+](=O)[O-])c2)o1)C(=O)Nc1nc(-c2cccs2)cs1	i	6.8*	i	i	17*	-20	-18	-38
CC1CCC(NC(=O)c2ccc(NC(=O)CC3SC(N4CCCC4)=NC3=O)cc2)CC1 (stereo not given)	i	.	.	.	.	.	.	.
COc1ccc(CN2CCCN(S(=O)(=O)c3ccc(Br)cc3)CC2)cc1	i	.	56%*	i	.	.	.	.
O=C(CSc1ccccc1)N(c1ccc(Br)cc1)c1nccs1	i	.	.	.	.	.	.	.
COc1ccc(Cl)cc1NC(=O)CC1CCCC1	i	.	.	.	.	.	.	.
CC1(C)CC(=O)C(C(C2=C(O)CC(C)(C)CC2=O)c2ccc(O)c([N+](=O)[O-])c2)=C(O)C1	i	4.9	.	.	.	.	.	.
OCCC1CN(Cc2cccc3c2OCO3)CCN1C1CCCCC1 (stereo not given)	i	.	.	.	.	.	.	.
CCOC(=O)C1CCN(CC(=O)c2ccc(O)c(C)c2O)CC1	i	1.1	.	.	.	.	.	.
O=C(Nc1ccc(F)cc1Cl)c1ccc2c(=O)n3c(nc2c1)CCC3	i	0.33	.	.	.	.	.	.
CN(c1nc(-c2ccc(Br)cc2)cs1)C1CCS(=O)(=O)C1 (stereo not given)	i	1.5	.	.	.	.	.	.
SMILES	KCNQ2 block	KCNQ2 pot	Kir21 confirm	HEK293 ctr	CHO-K1 Tl ctr	KCNQ1 sel pot	KCNQ2 pot conf	Kir2-1 sel	others
CCOC(=O)/C(C)=N/NC(=O)c1ccc([N+](=O)[O-])cc1	i	5.1	.	.	.	.	.	.
Cc1oc(-c2cc(F)cc(F)c2)nc1CN1CCSCC1	i	.	.	.	.	.	.	.
CC/C(=N/NC(=O)c1ccc2c(c1)OCO2)c1ccccc1O	i	7.9*	i	i	-12	-20	16*	-31	KCNQ2 W236L MoA=i
OC(CNCc1ccco1)Cn1c2ccccc2c2ccccc21 (stereo not given)	i	.	72%*	i	.	.	.	.
Clc1ccc(-n2cnnn2)cc1	i	0.78	.	.	.	.	.	.
COc1ccccc1CNCC(c1ccccc1)c1ccccc1	i	.	48%*	i	.	.	.	.
Cc1cc(C)c(C)c(S(=O)(=O)NCC(=O)Nc2ccccc2F)c1C	i	.	66%*	i	.	.	.	.
Cc1ccc(NC(=O)CN(C)C(=O)COc2cccc3cccnc23)cc1	i	.	.	.	.	.	.	.
Cc1cc(C)cc(NC(=O)C(=O)NCCCN2CCCC2=O)c1	i	0.89	.	.	.	.	.	.
C=CCNC(=S)Nc1sc2c(c1C(=O)OCC)CCN(C(=O)OCC)C2	i	.	.	.	.	.	.	.
Nc1ccccc1SCc1ccccc1Cl	i	.	.	.	.	.	.	.
Cc1ccc(NC(=S)NNC(=O)C2CC2c2ccc(C)cc2)cc1 (stereo not given)	i	.	.	.	.	.	.	.
COc1cc(/C=C2\SC(=S)NC2=O)ccc1OS(=O)(=O)c1ccccc1	i	41*	i	i	-7	-12	91*	-44	KCNQ2 W236L MoA=i
C=CCN1C(=O)c2ccccc2NC1c1ccc(Br)s1 (stereo not given)	i	1.2	.	.	.	.	.	.
CCN(CC)S(=O)(=O)c1cccc(-c2nnc(-c3ccc(C)cc3)o2)c1	i	.	.	.	.	.	.	.
Cc1cc(NC(=O)CSc2nnc(CNC(=O)c3ccc(F)cc3)o2)no1	i	.	.	.	.	.	.	.
CCN(CCCn1c(=S)[nH]c2ncccc2c1=O)c1ccccc1	i	19*	i	i	-20	-39	14*	-25	KCNQ2 W236L MoA=i
O=C(NN1C(=O)C2C3C=CC([C@@H]2C1=O)C31CC1)c1ccccc1 (stereo not given in full)	i	0.13	.	.	.	.	.	.
CN(C(=O)COC(=O)COc1ccc(Cl)cc1Cl)c1c(N)n(Cc2ccccc2)c(=O)[nH]c1=O	i	0.57	.	.	.	.	.	.
Cc1ccc(Cl)c(OCC(=O)NCC(c2cccs2)N2CCOCC2)c1 (stereo not given)	i	.	64%*	i	.	.	.	.
C=CCC1NS(=O)(=O)OC(CCc2ccccc2)C1O (stereo not given)	i	.	.	.	.	.	.	.
Cc1cc(Cl)ccc1NC(=S)N1CCN(Cc2ccc3c(c2)OCO3)CC1	i	.	.	.	.	.	.	.
Cc1cc(C)cc(OCC(=O)N/N=C/c2ccco2)c1	i	.	.	.	.	.	.	.

Screening results from PubChem BioAssay.
